# Tested on: Chordin-like protein 2 (CHRDL2)
# Experiment: compounds binding chordin-like 2 – biochemical, small-molecule microarray, 635 nm fluorescence, primary screen (AID 1126);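 also: printed compound slides probed with Chrdl2 protein at 4 µg/mL for 1 h at 4 C; score merges 667 nm emission intensity with signal to noise over three replicate slides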
# Conditions: fluorescence 635 nm, higher = more signal
row,SMILES,composite z-score
1,Cc1ccc(S[C@]2(C(=O)NCCCN(C)C)CC(=O)N(C3CCCCC3)[C@@H]2c2ccc(CO)cc2I)cc1,-0.801
2,O=C1C2C=CC(C(O)C#Cc3ccccc3)N(Nc3ccccc3)C2C(=O)N1c1ccccc1 (stereo not given),-0.575
3,O=C1NC(=O)C2C1C=CC(C(O)C=Cc1ccc([N+](=O)[O-])cc1)N2Nc1ccccn1 (stereo not given),1.39
4,Cc1ccc(S(=O)(=O)N[C@H]2COC(=O)CC=C[C@H](C)COC(=O)N[C@@H](C)C(=O)CC=C[C@@H]2C)cc1,1.52
5,Cc1ccc(N2C(=O)c3ccccc3[C@](C)(C(=O)NCC(C)C)[C@@H]2c2ccc(CO)cc2)nc1,-0.233
6,O=C1C2C=CC(C(O)c3ccccc3)N(n3cnnc3)C2C(=O)N1Cc1ccccc1 (stereo not given),0.0921
7,COc1cc([C@@H]2N[C@H](C(=O)O)Cc3c2[nH]c2ccccc32)cc(OC)c1OC,0.475
8,C=CCNC(=O)[C@H]1[C@@H]2C(=O)O[C@@H](c3ccccc3)[C@@H](c3ccccc3)N2[C@@H](c2ccc(O)cc2)[C@]12C(=O)Nc1ccc(C#CCNC(N)=O)cc12,-1.02
9,CCC#CCN(Cc1ccccc1Br)[C@H](/C=C/c1ccccc1)[C@@H](O)Cc1ccccc1,-1.16
10,CCCC=C(CCC)[C@@H](NC(=O)c1ccccc1)c1ccccc1,-0.768
11,CO[C@H]1O[C@H](CO)[C@@H](OC(=O)CCc2ccccc2)[C@@H]2OC(=O)[C@H](Cc3cccc(Br)c3)C/C=C/C[C@@H](Cc3cccc(Br)c3)C(=O)O[C@@H]12,-1.41
12,C=CCC(OC(C)=O)[C@@H]1[C@@H](N(Cc2cccc3ccccc23)C(=O)c2ccc(C)cc2)c2cc(OCCCO)ccc2N1C(=O)c1ccc(-c2ccccc2)cc1 (stereo not given in full),0.114
13,Cc1ccc(N2C(=O)c3ccccc3[C@](C)(C(=O)O)[C@@H]2c2ccc(CO)cc2)nc1,-1.77
14,C[C@@H]1CC[C@H]2C(=O)N3[C@@H](CC[C@@H](C)[C@@H]3c3cccc(N4CCOCC4)c3)C(=O)N2[C@H]1c1cccc(N2CCOCC2)c1,0.902
15,Cc1ccc(S[C@]2(C(=O)NCCN3CCOCC3)CC(=O)N(C3Cc4ccccc4C3)[C@@H]2c2ccc(CO)cc2I)cc1,-2.56
16,N#Cc1ccc(NN2C(C(O)c3ccc(I)cc3)C=CC3C(=O)N(c4ccccc4)C(=O)C32)cc1 (stereo not given),-0.389
17,CCOC(=O)[C@H]1C/C=C/C[C@H](C(=O)OCC)C(=O)O[C@H]2[C@@H](OC)O[C@H](CO)[C@@H](OC(=O)Nc3ccc(Br)cc3)[C@@H]2OC1=O,-0.12
18,C[C@@H]1C=CCC(=O)OC[C@H]2O[C@@H](C=C[C@@H]2O)[C@H](C)C=CCC(=O)OC[C@H]2O[C@H]1C=C[C@@H]2O,1.58
19,CO[C@@H]1COC(=O)[C@H](C)NC(=O)CC=C[C@@H](C)[C@H](NS(=O)(=O)c2ccc(C)cc2)COC(=O)CC=C[C@@H]1C,-0.0932
20,C=C(CCCC)/C(=C/C[C@@H](OC(=O)c1ccncc1)c1cccc(OCCO)c1)c1cc(C(=O)OC)ccc1OC,0.287
21,[N-]=[N+]=NCc1ccccc1C[C@]1(C(N)=O)N=C(c2ccc(OCCCO)cc2)O[C@H]1c1ccccc1CN=[N+]=[N-],-1.12
22,CCCCO[C@H]1C[C@H]2C(Br)=C[C@@]1(CO)C(=O)[C@]21CO1,0.569
23,CC(C)N1CC=CC23O[C@@H]4/C=C\CCCOC(=O)C4[C@H]2C(=O)N(CCCCCO)[C@@H]3C1=O (stereo not given in full),-1.9
24,CO[C@@H]1COC(=O)[C@H](C)NC(=O)CC=C[C@@H](C)[C@H](OC)COC(=O)[C@H](C)NC(=O)CC=C[C@H]1C,1.16
25,CCOC(=O)C[C@H]1[C@H](OC(=O)Cc2ccc3c(c2)OCO3)[C@@H](NC(=O)c2ccc3ccccc3c2)c2cc(OCCCO)ccc2N1C(=O)Cc1ccc(OC)cc1,0.472
26,CCCN1C(=O)[C@@]2(CCS(=O)(=O)c3ccccc3)N=C(c3ccc(OCCCO)cc3)O[C@H]2c2ccccc21,0.637
27,CCCC[C@@H]1C[C@H]1[C@@H](NC(=O)c1cccs1)c1ccc(Cl)cc1,-1.66
28,C[C@H]1COC(=O)[C@@H]2CCCN2C(=O)[C@@H](C)COC(=O)[C@@H]2CCCN2C1=O,0.296
29,[N-]=[N+]=NCc1ccccc1C[C@@]1(C(=O)O)N=C(c2ccc(OCCCO)cc2)O[C@@H]1c1ccccc1N=[N+]=[N-],-0.256
30,O=C1C2C=CC(C(O)C(c3ccccc3)c3ccccc3)N(Nc3ccc([N+](=O)[O-])cc3)C2C(=O)N1c1ccccc1 (stereo not given),0.0427

# Source: PubChem BioAssay
